The source made the active and inactive calls.
Assays:
[1] = small molecules captured by biotinylated probe aFSTL3 – biochemical, small-molecule microarray, fluorescence 635/667, stem cell growth factor project, primary screen (AID 1064); conditions: higher = more signal;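 further: measures binding of the biotinylated anti-FSTL3 antibody to printed compounds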
[2] = binders from COS7 lysate, DM2A8 probe, primary screen, torsin A project, cell lysate, small-molecule microarray, fluorescence 635/667 (AID 1065); conditions: higher = more signal, COS7 lysate expressing mutant human TOR1A
[3] = small molecules captured by biotinylated probe aFGF2 – biochemical, small-molecule microarray, fluorescence 635/667, stem cell growth factor project, primary screen (AID 1067); conditions: higher = more signal;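 further: measures binding of biotinylated aFGF2 protein to printed compounds on slides; z-score merges feature fluorescence and signal-to-noise across triplicate slides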
[4] = small molecules captured by biotinylated probe aFGF10 – biochemical, small-molecule microarray, fluorescence 635/667, stem cell growth factor project, primary screen (AID 1071); conditions: higher = more signal;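 further: score merges 667 nm spot intensity and signal to noise from triplicate slides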
[5] = biological target: Neurogenic locus notch homolog protein 2 (Homo sapiens) (UniProt Q04721); test: small molecules binding Notch2 protein – biochemical, small-molecule microarray, 635 nm fluorescence, stem cell growth factors, primary screen (AID 1073); conditions: higher = more signal
Chain of Neurogenic locus notch homolog protein 2 (Homo sapiens) (Q04721 whole entry, looked up, canonical isoform): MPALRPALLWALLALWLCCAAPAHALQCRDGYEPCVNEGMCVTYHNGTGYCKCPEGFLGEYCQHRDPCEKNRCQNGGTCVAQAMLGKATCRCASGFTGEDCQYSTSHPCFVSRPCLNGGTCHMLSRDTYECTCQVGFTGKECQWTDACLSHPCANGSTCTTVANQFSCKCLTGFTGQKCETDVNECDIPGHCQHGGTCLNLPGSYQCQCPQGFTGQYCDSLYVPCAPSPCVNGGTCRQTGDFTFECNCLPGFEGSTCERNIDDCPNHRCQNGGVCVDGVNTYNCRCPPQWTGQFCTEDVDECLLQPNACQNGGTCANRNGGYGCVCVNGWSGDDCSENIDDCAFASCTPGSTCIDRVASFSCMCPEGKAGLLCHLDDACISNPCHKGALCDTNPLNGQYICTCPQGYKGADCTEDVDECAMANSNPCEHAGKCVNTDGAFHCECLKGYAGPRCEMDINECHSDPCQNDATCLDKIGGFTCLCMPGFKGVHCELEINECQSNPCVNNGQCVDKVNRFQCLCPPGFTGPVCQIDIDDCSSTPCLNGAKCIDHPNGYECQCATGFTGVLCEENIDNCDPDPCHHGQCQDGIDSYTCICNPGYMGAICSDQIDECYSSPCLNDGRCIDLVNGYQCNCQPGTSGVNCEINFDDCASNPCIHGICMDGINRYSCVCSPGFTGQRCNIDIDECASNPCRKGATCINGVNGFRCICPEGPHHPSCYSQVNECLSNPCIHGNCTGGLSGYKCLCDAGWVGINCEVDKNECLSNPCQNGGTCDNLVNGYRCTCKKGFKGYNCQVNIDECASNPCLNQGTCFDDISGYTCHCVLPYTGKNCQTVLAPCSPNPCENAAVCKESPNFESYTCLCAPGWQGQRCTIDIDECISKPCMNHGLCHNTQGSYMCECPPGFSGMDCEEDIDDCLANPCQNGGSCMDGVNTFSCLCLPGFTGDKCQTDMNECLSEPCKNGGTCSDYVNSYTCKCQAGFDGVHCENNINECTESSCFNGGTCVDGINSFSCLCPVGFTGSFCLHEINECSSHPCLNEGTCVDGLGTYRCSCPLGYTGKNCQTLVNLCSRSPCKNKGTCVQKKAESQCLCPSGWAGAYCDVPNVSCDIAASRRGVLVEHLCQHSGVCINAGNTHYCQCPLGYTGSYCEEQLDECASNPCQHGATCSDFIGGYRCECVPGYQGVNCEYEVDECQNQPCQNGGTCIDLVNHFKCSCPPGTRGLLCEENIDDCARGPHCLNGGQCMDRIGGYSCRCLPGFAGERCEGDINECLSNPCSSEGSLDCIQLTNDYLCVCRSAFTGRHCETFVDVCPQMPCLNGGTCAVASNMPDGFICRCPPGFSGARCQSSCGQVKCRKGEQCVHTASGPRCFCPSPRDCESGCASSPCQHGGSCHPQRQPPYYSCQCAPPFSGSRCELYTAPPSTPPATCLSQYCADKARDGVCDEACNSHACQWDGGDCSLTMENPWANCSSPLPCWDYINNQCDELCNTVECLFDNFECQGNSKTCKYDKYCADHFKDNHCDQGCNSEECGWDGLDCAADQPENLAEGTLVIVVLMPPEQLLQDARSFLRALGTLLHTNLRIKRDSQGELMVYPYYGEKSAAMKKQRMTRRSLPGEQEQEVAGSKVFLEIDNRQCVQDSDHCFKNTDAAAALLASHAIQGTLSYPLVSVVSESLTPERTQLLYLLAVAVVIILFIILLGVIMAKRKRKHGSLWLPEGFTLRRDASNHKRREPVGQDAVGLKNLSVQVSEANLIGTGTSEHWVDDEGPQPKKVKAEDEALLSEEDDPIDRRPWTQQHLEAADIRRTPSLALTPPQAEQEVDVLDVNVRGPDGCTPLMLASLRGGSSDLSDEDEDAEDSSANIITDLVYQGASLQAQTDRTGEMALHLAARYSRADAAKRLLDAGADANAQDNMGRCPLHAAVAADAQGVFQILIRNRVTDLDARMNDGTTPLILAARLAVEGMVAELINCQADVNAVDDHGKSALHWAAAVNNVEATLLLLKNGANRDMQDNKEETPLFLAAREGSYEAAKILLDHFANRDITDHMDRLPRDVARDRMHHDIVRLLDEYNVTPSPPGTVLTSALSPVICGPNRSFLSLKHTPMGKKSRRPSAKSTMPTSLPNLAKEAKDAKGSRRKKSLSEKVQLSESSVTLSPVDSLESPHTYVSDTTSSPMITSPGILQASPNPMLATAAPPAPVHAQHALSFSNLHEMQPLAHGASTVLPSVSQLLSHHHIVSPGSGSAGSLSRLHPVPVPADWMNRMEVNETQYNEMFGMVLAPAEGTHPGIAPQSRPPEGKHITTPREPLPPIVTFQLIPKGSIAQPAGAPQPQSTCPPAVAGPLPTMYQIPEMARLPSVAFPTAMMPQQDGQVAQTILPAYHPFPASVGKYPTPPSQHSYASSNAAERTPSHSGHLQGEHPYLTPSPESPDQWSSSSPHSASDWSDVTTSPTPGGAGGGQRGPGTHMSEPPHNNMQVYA

[6] = biological target: Pro-neuregulin-1, membrane-bound isoform (Homo sapiens) (UniProt Q02297); test: small molecules binding neuregulin-1 protein – biochemical, small-molecule microarray, fluorescence 635/667, psychiatric disease protein project, primary screen (AID 1075); conditions: NRG1 binding, 635 nm fluorescence, higher = more signal;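 further: score combines 667 nm spot fluorescence with signal to noise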
Chain of Pro-neuregulin-1, membrane-bound isoform (Homo sapiens) (Q02297 whole entry, looked up, the tested form may be a part, canonical isoform): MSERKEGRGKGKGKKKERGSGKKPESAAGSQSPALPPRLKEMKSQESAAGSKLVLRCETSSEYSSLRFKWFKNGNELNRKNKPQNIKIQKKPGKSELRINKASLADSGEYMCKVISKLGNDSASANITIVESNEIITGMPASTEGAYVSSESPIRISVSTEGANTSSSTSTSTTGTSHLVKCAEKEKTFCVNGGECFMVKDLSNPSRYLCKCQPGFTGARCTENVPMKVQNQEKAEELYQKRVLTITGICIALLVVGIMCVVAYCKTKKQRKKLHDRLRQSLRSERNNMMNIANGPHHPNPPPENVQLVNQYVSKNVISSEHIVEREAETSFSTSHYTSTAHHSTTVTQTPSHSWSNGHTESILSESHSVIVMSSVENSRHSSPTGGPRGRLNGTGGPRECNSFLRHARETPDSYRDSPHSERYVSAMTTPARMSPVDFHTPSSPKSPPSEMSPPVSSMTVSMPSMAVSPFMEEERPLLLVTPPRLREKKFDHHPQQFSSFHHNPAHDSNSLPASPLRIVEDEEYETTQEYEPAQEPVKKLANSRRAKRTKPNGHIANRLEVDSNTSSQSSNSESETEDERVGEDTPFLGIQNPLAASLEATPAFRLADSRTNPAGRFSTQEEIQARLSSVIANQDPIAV

[7] = system: Neuregulin-1 EGF-like domain; test: small molecules binding NRG1 EGF domain – biochemical, small-molecule microarray, 635 nm fluorescence, primary screen (AID 1081); conditions: higher = more signal;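 further: binding of the protein to compounds printed on small-molecule microarray slides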
[8] = FRG1 expression reporter modulators in myotubes – cell-based, C2C12 myotubes, firefly/Renilla luciferase, luminescence, FRG1 inhibition for FSHD, primary screen (AID 1084); conditions: FRG1 promoter luciferase, higher = more signal, called active from +8 up or from −8 down
[9] = small molecules captured by biotinylated probe aFST – biochemical, small-molecule microarray, fluorescence 635/667, stem cell growth factor project, primary screen (AID 1086); conditions: higher = more signal;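 further: score merges 667 nm fluorescence with signal-to-noise of each printed compound spot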
[10] = binders of probe aHhip on microarray, primary screen, stem cell growth factor project, biochemical, small-molecule microarray, fluorescence 635/667 (AID 1087); conditions: higher = more signal;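 further: score merges spot fluorescence at 667nm with spot signal to noise ratio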
[11] = system: PRMT1 (protein arginine N-methyltransferase 1); test: small molecules binding arginine methyltransferase PRMT1 – biochemical, small-molecule microarray, 635 nm fluorescence, primary screen (AID 1088); conditions: higher = more signal;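 further: binding of Prmt1 protein to compounds spotted on small-molecule microarray slides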
[12] = growth effects on S. cerevisiae YJM789 – YJM789 clinical isolate, OD600, 24 h, basal, primary screen (AID 1089); conditions: higher = more signal, called active from +8 up or from −8 down;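 further: growth of clinical yeast isolate S. cerevisiae YJM 789 seeded 1000 cells per well; test concentration not given here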
[13] = S. pombe growth modifiers, basal conditions – strain 972, OD600, 24 h, no modulator, primary screen (AID 1090);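 further: basal condition with compound alone and no growth modifier present; test concentration not given here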; conditions: S. pombe 972 growth, higher = more signal, called active from +8 up or from −8 down
[14] = budding yeast growth modifiers under rapamycin – strain BY4716, OD600, 96 h, primary screen (AID 1091); further: test concentration not given here; conditions: S. cerevisiae BY4716 + rapamycin, higher = more signal, called active from +8 up or from −8 down
[15] = biological target: Torsin-1A-interacting protein 2 (Homo sapiens) (UniProt Q8NFQ8); test: small molecules binding lysate-expressed LULL1 – cell lysate, human LULL1 lysate, 635/667 nm fluorescence, primary screen (AID 1092); conditions: small-molecule microarray, hLULL1 lysate binding, 635 nm fluorescence; higher = more signal;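 further: probe is lysate of COS7 cells overexpressing human LULL1; score merges per-feature 667 nm fluorescence with signal-to-noise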
Chain of Torsin-1A-interacting protein 2 (Homo sapiens) (Q8NFQ8 whole entry, looked up): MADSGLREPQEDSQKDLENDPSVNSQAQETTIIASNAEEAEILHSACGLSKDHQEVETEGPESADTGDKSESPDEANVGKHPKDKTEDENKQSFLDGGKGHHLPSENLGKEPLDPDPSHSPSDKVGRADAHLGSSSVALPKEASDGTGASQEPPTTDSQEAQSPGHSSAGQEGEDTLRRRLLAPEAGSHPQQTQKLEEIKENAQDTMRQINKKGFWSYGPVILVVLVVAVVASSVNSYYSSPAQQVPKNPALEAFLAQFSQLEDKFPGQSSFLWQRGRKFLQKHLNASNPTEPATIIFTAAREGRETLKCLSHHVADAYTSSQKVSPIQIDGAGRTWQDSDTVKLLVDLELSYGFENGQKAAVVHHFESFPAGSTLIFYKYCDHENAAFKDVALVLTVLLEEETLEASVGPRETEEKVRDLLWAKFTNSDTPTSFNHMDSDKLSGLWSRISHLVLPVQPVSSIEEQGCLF

[16] = optical density change of DRC41 E. coli – strain DRC41, OD650, 24 h, E. coli filamentation project, primary screen (AID 1093);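 further: MC1000 strain lacking acrAB efflux and sulA so SOS filamentation is blocked; test concentration not given here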; conditions: E. coli DRC41 growth, higher = more signal, called active from +8 up or from −8 down
[17] = probe aLefty2 binding to arrayed compounds – biochemical, biotinylated probe, 635/667 nm fluorescence, primary screen (AID 1094); conditions: small-molecule microarray, higher = more signal;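 further: score merges spot fluorescence near 667 nm with spot signal-to-noise ratio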
[18] = system: Noggin (protein binding on small-molecule microarray); test: small molecules binding Noggin protein – biochemical, 635/667 nm fluorescence, primary screen (AID 1095); conditions: 635 nm fluorescence, higher = more signal;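 further: score merges 667 nm feature fluorescence with signal to noise over triplicate slides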
[19] = biological target: Neurogenic locus notch homolog protein 3 (Homo sapiens) (UniProt Q9UM47); test: small molecules binding NOTCH3 protein – biochemical, 635/667 nm fluorescence, primary screen (AID 1096); conditions: small-molecule microarray, 635 nm fluorescence, higher = more signal
[20] = probe aEGFR binding to arrayed compounds – biochemical, biotinylated probe, 635/667 nm fluorescence, primary screen (AID 1097); conditions: small-molecule microarray, higher = more signal;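 further: probe is a biotinylated anti-EGFR antibody binding compounds printed on slides; score combines fluorescence near 667 nm and signal to noise of each spot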

| SMILES | composite z-score [1] | composite z-score [2] | composite z-score [3] | composite z-score [4] | composite z-score [5] | composite z-score [6] | composite z-score [7] | z-score [8] | composite z-score [9] | composite z-score [10] | composite z-score [11] | z-score [12] | z-score [13] | z-score [14] | composite z-score [15] | z-score [16] | composite z-score [17] | composite z-score [18] | composite z-score [19] | composite z-score [20] |
| --- | --- | --- | --- | --- | --- | --- | --- | --- | --- | --- | --- | --- | --- | --- | --- | --- | --- | --- | --- | --- |
| CCCC[C@@H]1C[C@H]1[C@@H](NC(=O)c1cccnc1)c1ccc(-c2ccccc2)cc1 | 0.684 | -0.242 | -0.124 | -0.522 | -1.71 | -0.401 | -0.655 | -0.781 (inactive) | -1.23 | -0.0074 | -0.537 | -1.27 (inactive) | -15.7 (active) | -2.6 (inactive) | -0.795 | -0.919 (inactive) | 0.009 | 1.01 | -0.476 | -0.345 |
| O=C(NC1CC1)[C@@H]1c2ccccc2C(=O)N(Cc2ccccc2)[C@H]1c1ccc(CO)cc1 | 0.176 | -0.301 | -0.0606 | 0.207 | -0.454 | 1.4 | 1.4 | -2.71 (inactive) | 0.646 | -0.493 | 0.449 | 0.763 (inactive) | 0.109 (inactive) | 0.0225 (inactive) | 2.63 | 0.958 (inactive) | -0.479 | -0.43 | -0.0341 | -0.366 |
| COCC(=C=CC[C@H](O)c1ccc(OCCO)cc1)C[C@H](O)COCc1ccccc1 | -0.41 | 0.0477 | -0.0762 | 0.477 | 0.189 | 0.586 | 1.03 | 0.723 (inactive) | 0.163 | 0.0505 | 1.51 | -1.49 (inactive) | -1.44 (inactive) | -0.885 (inactive) | 1.64 | 0.825 (inactive) | -0.298 | 1.4 | 0.573 | -0.02 |
| COCC(=C=CC[C@H](O)c1cccc(OCCO)c1)C[C@H](O)c1ccccn1 | -0.203 | -0.3 | -0.135 | 0.18 | -0.542 | 1.24 | 1.44 | 0.0158 (inactive) | 0.395 | -0.0618 | 1.02 | 0.941 (inactive) | 0.44 (inactive) | 0.371 (inactive) | 1.88 | 0.559 (inactive) | -0.166 | 0.704 | 0.0673 | 0.0149 |
| COCCOC(=O)N1C(=O)[C@@]2(c3cc(C#Cc4ccc(OC)cc4)ccc31)[C@H](C(=O)NC[C@H](O)c1ccccc1)[C@H]1C(=O)O[C@H](c3ccccc3)[C@H](c3ccccc3)N1[C@@H]2c1ccc(O)cc1 | -0.179 | 0.504 | 0.0086 | 0.589 | 1.37 | 0.566 | 1.23 | 0.427 (inactive) | 0.57 | 0.012 | 1.54 | 0.254 (inactive) | 1.06 (inactive) | 1.08 (inactive) | 2.49 | 0.394 (inactive) | -0.0159 | 0.793 | 1.05 | 0.268 |
| C[C@H]1C2=C3C(CC[C@H]4C(OCc5ccc(F)cc5C(F)(F)F)OC[C@](C)([C@@H]34)N(C(=O)OC(C)(C)C)C2)C(CO)C1CO (stereo not given in full) | 0.0721 | -0.249 | 0.0506 | -0.0807 | 1.57 | 1.76 | 0.572 | 0.133 (inactive) | 1.72 | 0.2 | 0.889 | 0.24 (inactive) | -3.71 (inactive) | 0.0345 (inactive) | 3.04 | -1.5 (inactive) | 0.606 | -0.904 | 1.05 | 0.0149 |
| C=C(COC)/C(=C/C[C@@H](OC(=O)c1ccncc1)c1ccc(CO)o1)c1cnc2ccccc2c1 | -0.376 | 1.03 | 0.0235 | 1.2 | 1.73 | 1.5 | 1.34 | 0.487 (inactive) | 0.668 | 0.115 | 1.55 | -0.854 (inactive) | 0.536 (inactive) | 0.14 (inactive) | 1.59 | 0.647 (inactive) | -0.112 | 1.88 | 1.02 | -0.0059 |
| C[C@]1(C(=O)NCCN2CCOCC2)c2ccccc2C(=O)N(Cc2ccc(OC(F)(F)F)cc2)[C@H]1c1ccc(CO)cc1 | 0.0198 | 0.317 | -0.146 | -0.735 | -0.375 | 2.05 | 1.02 | -2.39 (inactive) | 0.045 | -0.236 | 0.562 | -0.15 (inactive) | -0.859 (inactive) | -0.854 (inactive) | 1.82 | 0.365 (inactive) | -0.0823 | 0.557 | 0.164 | -0.213 |
| CC1CC/C=C\[C@H]2OC34C=CCN(c5ccc6ccccc6c5)C(=O)[C@H]3N(C(CO)C(C)C)C(=O)[C@@H]4C2C(=O)O1 (stereo not given in full) | -0.729 | -0.0684 | -0.0598 | -0.0104 | -0.477 | 1.93 | 1.43 | 0.718 (inactive) | -0.25 | -0.132 | 0.445 | -1.03 (inactive) | -1.55 (inactive) | -0.797 (inactive) | 1.76 | -0.578 (inactive) | -0.0313 | -0.0033 | 0.135 | -0.126 |
| COc1cc(CO)cc(I)c1O[C@H]1C=C(C(=O)NCCO)C[C@@H](N(Cc2ccc(F)cc2)C(=O)C2CCCO2)[C@@H]1O (stereo not given in full) | -0.625 | 0.114 | -0.057 | 0.122 | 0.159 | -0.0002 | 0.547 | -0.851 (inactive) | 0.0494 | 0.142 | -0.516 | -0.558 (inactive) | -0.389 (inactive) | -0.188 (inactive) | -0.492 | 3.2 (inactive) | -0.116 | 0.0313 | -0.331 | -0.158 |

Reference: PubChem BioAssay
